# Data taken from the supplement of paper PMC6897291.
# Columns and labels:
# U-2932 [1] = test: growth inhibition by drug alone (1 - RLU/untreated control) (fraction); higher = stronger inhibition; conditions: 177Lu-lilotomab satetraxetan 0 ug/ml
# Outline: (§1)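 A radiolabelled anti-CD37 antibody conjugate (~600 MBq/mg) was applied for 18 h at 0.5 µg/ml to RIVA and 1 µg/ml to U-2932 cells, with untreated cells run alongside. All cells were washed and seeded at 3,000 cells/well onto library-printed plates at 10/100 nM (RIVA) or 10/1,000 nM (U-2932). Growth inhibition was based on RealTime-Glo luminescence compared with untreated no-drug wells. Daily reads began on day 3 after 1 h at 37°C, with each value being 1 − RLU/mean of the 48 such wells on that plate.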
# RIVA [2] = test: as above; conditions: 177Lu-lilotomab satetraxetan 0 ug/ml
# Outline: as §1
# U-2932 [3] = test: growth inhibition by drug plus 177Lu-lilotomab satetraxetan (1 - RLU/untreated control) (fraction); higher = stronger inhibition; conditions: 177Lu-lilotomab satetraxetan 1 ug/ml
# Outline: as §1
# RIVA [4] = test: as above; conditions: 177Lu-lilotomab satetraxetan 0.5 ug/ml
# Outline: as §1
Compound,"growth inhibition by drug alone (U-2932 [1]; 10 nM, time (day): 3)","growth inhibition by drug alone (U-2932 [1]; 10 nM, time (day): 4)","growth inhibition by drug alone (U-2932 [1]; 10 nM, time (day): 5)","growth inhibition by drug alone (U-2932 [1]; 10 nM, time (day): 6)","growth inhibition by drug alone (U-2932 [1]; 1000 nM, time (day): 3)","growth inhibition by drug alone (U-2932 [1]; 1000 nM, time (day): 4)","growth inhibition by drug alone (U-2932 [1]; 1000 nM, time (day): 5)","growth inhibition by drug alone (U-2932 [1]; 1000 nM, time (day): 6)","growth inhibition by drug alone (RIVA [2]; 10 nM, time (day): 3)","growth inhibition by drug alone (RIVA [2]; 10 nM, time (day): 4)","growth inhibition by drug alone (RIVA [2]; 10 nM, time (day): 5)","growth inhibition by drug alone (RIVA [2]; 10 nM, time (day): 6)","growth inhibition by drug alone (RIVA [2]; 100 nM, time (day): 3)","growth inhibition by drug alone (RIVA [2]; 100 nM, time (day): 4)","growth inhibition by drug alone (RIVA [2]; 100 nM, time (day): 5)","growth inhibition by drug alone (RIVA [2]; 100 nM, time (day): 6)","growth inhibition by drug plus 177Lu-lilotomab satetraxetan (U-2932 [3]; 10 nM, time (day): 3)","growth inhibition by drug plus 177Lu-lilotomab satetraxetan (U-2932 [3]; 10 nM, time (day): 4)","growth inhibition by drug plus 177Lu-lilotomab satetraxetan (U-2932 [3]; 10 nM, time (day): 5)","growth inhibition by drug plus 177Lu-lilotomab satetraxetan (U-2932 [3]; 10 nM, time (day): 6)","growth inhibition by drug plus 177Lu-lilotomab satetraxetan (U-2932 [3]; 1000 nM, time (day): 3)","growth inhibition by drug plus 177Lu-lilotomab satetraxetan (U-2932 [3]; 1000 nM, time (day): 4)","growth inhibition by drug plus 177Lu-lilotomab satetraxetan (U-2932 [3]; 1000 nM, time (day): 5)","growth inhibition by drug plus 177Lu-lilotomab satetraxetan (U-2932 [3]; 1000 nM, time (day): 6)","growth inhibition by drug plus 177Lu-lilotomab satetraxetan (RIVA [4]; 10 nM, time (day): 3)","growth inhibition by drug plus 177Lu-lilotomab satetraxetan (RIVA [4]; 10 nM, time (day): 4)","growth inhibition by drug plus 177Lu-lilotomab satetraxetan (RIVA [4]; 10 nM, time (day): 5)","growth inhibition by drug plus 177Lu-lilotomab satetraxetan (RIVA [4]; 10 nM, time (day): 6)","growth inhibition by drug plus 177Lu-lilotomab satetraxetan (RIVA [4]; 100 nM, time (day): 3)","growth inhibition by drug plus 177Lu-lilotomab satetraxetan (RIVA [4]; 100 nM, time (day): 4)","growth inhibition by drug plus 177Lu-lilotomab satetraxetan (RIVA [4]; 100 nM, time (day): 5)","growth inhibition by drug plus 177Lu-lilotomab satetraxetan (RIVA [4]; 100 nM, time (day): 6)"
N#Cc1ccc(NC(=O)Nc2ccccc2Br)c2n[nH]nc12,0.122,0.0624,-0.115,-0.0627,0.0674,0.0714,-0.0804,-0.0945,-0.0525,0.00855,-0.101,-0.43,-0.383,-0.198,-0.264,-0.513,0.0243,0.065,0.134,0.142,0.0797,0.0995,0.138,0.218,,,,,,,,
Nc1nc(Cl)nc2c1ncn2[C@H]1C[C@H](O)[C@@H](CO)O1 [Cladribine],,,,,,,,,0.0585,0.0126,0.00678,0.0233,-0.00435,0.239,0.319,0.387,0.0179,0.0736,0.11,0.212,0.942,0.971,0.983,0.989,0.528,0.571,0.602,0.611,0.683,0.807,0.843,0.878
COc1cc2nc(N3CCCN(C)CC3)nc(NC3CCN(Cc4ccccc4)CC3)c2cc1OC,,,,,,,,,0.0768,0.122,0.055,-0.0793,0.209,0.192,0.165,0.117,0.0951,0.135,0.169,0.207,0.133,0.247,0.267,0.319,0.498,0.588,0.618,0.631,0.469,0.552,0.569,0.565
C[C@]1(c2nc3c(C(N)=O)cccc3[nH]2)CCCN1 [ABT-888 (Veliparib)],,,,,,,,,-0.145,-0.176,-0.216,-0.314,-0.198,-0.238,-0.247,-0.287,-0.0353,-0.0127,0.0158,0.166,-0.0568,0.0163,0.019,0.0852,0.338,0.488,0.516,0.518,0.307,0.418,0.442,0.427
Cc1[nH]c(/C=C2\C(=O)Nc3ccc(S(=O)(=O)N(C)c4cccc(Cl)c4)cc32)c(C)c1C(=O)N1CCN(C)CC1,,,,,,,,,-0.187,-0.174,-0.209,-0.352,-0.317,-0.305,-0.286,-0.342,-0.0184,0.0537,0.0856,0.0845,-0.011,0.0937,0.135,0.249,0.489,0.536,0.543,0.552,0.412,0.518,0.528,0.523
Cc1ccc(S(=O)(=O)C=CC#N)cc1,,,,,,,,,0.0697,-0.00988,-0.0606,-0.287,0.12,0.0423,0.00106,-0.129,0.00206,0.0303,0.0547,0.0948,0.00618,0.193,0.194,0.225,0.414,0.5,0.522,0.534,0.401,0.472,0.47,0.452
CO[C@H]1C[C@@H]2CC[C@@H](C)[C@@](O)(O2)C(=O)C(=O)N2CCCC[C@H]2C(=O)O[C@H]([C@H](C)C[C@@H]2CC[C@@H](OC(=O)C(C)(CO)CO)[C@H](OC)C2)CC(=O)[C@H](C)/C=C(\C)[C@@H](O)[C@@H](OC)C(=O)[C@H](C)C[C@H](C)/C=C/C=C/C=C/1C [Temsirolimus (Torisel)],,,,,,,,,0.78,0.785,0.769,0.7,0.803,0.83,0.833,0.812,0.68,0.614,0.579,0.568,0.648,0.681,0.651,0.651,0.842,0.865,0.86,0.839,0.846,0.883,0.885,0.887
O=C(/C=C/c1cccc(S(=O)(=O)Nc2ccccc2)c1)NO [Belinostat (PXD101)],,,,,,,,,0.107,0.129,0.11,0.00837,0.884,0.83,0.818,0.796,0.0215,0.0654,0.0711,0.0685,0.961,0.975,0.984,0.988,0.503,0.586,0.594,0.603,0.934,0.935,0.938,0.945
COc1cc2c(cc1O)CC[C@@H]1[C@@H]2CC[C@]2(C)[C@@H](O)CC[C@@H]12 [2-Methoxyestradiol],,,,,,,,,-0.258,-0.3,-0.405,-0.422,-0.594,-0.529,-0.534,-0.63,-0.116,-0.0531,0.00475,0.11,0.704,0.761,0.783,0.814,0.476,0.534,0.548,0.552,0.308,0.401,0.422,0.439
